Only some compounds are listed: those with a hit (about 2.9% of all), similar ones and a draw of the others.
KLK7 zymogen act = activates the human kallikrein-7 zymogen | P49862 | purified proKLK7, EDANS-DABCYL substrate fluorescence; 100% is mature enzyme control, 0% vehicle | activation, % at 7 µM | 370,000 compounds, 0.9% hits;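 active = activation above the mean of all tested compounds plus 3 SD, computed per campaign excluding outliers beyond control limits, cut at about 13% in these data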
Target sequence (P49862 whole entry, looked up): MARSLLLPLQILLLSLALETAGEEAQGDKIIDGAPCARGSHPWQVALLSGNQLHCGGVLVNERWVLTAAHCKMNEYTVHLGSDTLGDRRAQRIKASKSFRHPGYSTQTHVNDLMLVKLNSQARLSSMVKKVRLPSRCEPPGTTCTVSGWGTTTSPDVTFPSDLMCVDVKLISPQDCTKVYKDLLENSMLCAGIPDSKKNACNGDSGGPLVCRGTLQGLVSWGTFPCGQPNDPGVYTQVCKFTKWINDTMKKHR
PLCb3 inh = inhibitors of human phospholipase C beta3 | Q01970 | Purified PLC-beta3, fluorogenic substrate, fluorescence | inhibition, % at 12.2 µM | 370,000 compounds, 0.18% hits; in the data active = inhibition above about 11%;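 note: 0% = median of compound wells on plate and 100% = full blocker control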
ADAM17 inh = ADAM17 inhibition, QFRET primary screen. P78536. recombinant ADAM17, EDANS/DABCYL FRET peptide cleavage. inhibition, % at 6.95 µM. 370,000 compounds, 0.83% hits;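 active = inhibition above the mean of compounds lying between control limits plus 3 SD, set per campaign, cut at about 8.5% in these data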;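 note: 0% = DMSO-only wells as the low control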
ADAM10 inh = inhibitors of human ADAM10; recombinant ADAM10, EDANS/DABCYL FRET peptide cleavage, 3 h; inhibition, % at 7 µM; 370,000 compounds, 0.62% hits; AID 720582;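 active = inhibition above a per-campaign cutoff equal to the mean of compounds falling between control-based bounds plus 3 SD, cut at about 20% in these data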;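 note: 0% = DMSO wells while the 100% control is not disclosed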
PLC-gamma1 inh = PLC-gamma1 (human) inhibition, primary screen | AID 720700 | 370,000 compounds, 0.84% hits | P19174 | purified PLC-gamma1, fluorogenic substrate, fluorescence | inhibition, % at 12.2 µM; in the data active = inhibition above about 9.5%
ADAM10 confirm = human ADAM10 inhibition, confirmation; shares compounds with ADAM10 inh; ADAM10 QFRET peptide cleavage, EDANS fluorescence; inhibition, % at 6.95 µM; 2,100 compounds, 1% hits;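 active = inhibition above about 20% chosen separately for each screening run, limit read from the data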;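 note: 0% = DMSO wells and 100% = marimastat wells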
ADAM17 ctr = counter-screen for ADAM10 exosite inhibitors: inhibitors of human ADAM17; ADAM17 QFRET peptide cleavage, EDANS fluorescence; 2,100 compounds, 0.5% hits; inhibition, % at 6.95 µM; AID 743214; shares compounds with ADAM10 inh;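 active = mean triplicate inhibition above the solvent-only control wells' mean plus 3 SD, cut at about 12% in these data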;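 note: 0% = DMSO wells and 100% = marimastat wells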
* hit, by the source's call; x = no result given.

SMILES	KLK7 zymogen act	PLCb3 inh	ADAM17 inh	ADAM10 inh	PLC-gamma1 inh	ADAM10 confirm	ADAM17 ctr
CCn1ncc([N+](=O)[O-])c1C(=O)NC1CCCCC1	0	-2	-6	-6	-2	x	x
CCc1nc2ccccc2c(C(=O)OCC(=O)Nc2cccc(S(=O)(=O)N3CCOCC3)c2)c1C	1	7	5	22*	8	3	1
CCC1(c2ccccc2)NC(=O)N(CC(=O)N(CC(=O)Nc2ccccc2C(F)(F)F)Cc2ccco2)C1=O (stereo not given)	0	3	0	81*	3	0	0
O=S(=O)(NCc1cccc(C(F)(F)F)c1)NCc1ccccc1F	0	0	4	20*	4	1	0
O=C(Nc1ccc(Oc2ccc3ccccc3c2)cc1)c1ccco1	0	0	2	23*	1	9	3
Cc1ccc(OCC(=O)NNC(=O)C(=O)NC(C)(C)C)cc1	0	7	6	21*	1	0	0
O=C(NCCO)c1cccc(-c2ccc3nncn3c2)c1	-1	-3	-4	1	-2	x	x
COc1ccc(-c2nc(CN3CCN(Cc4ccccc4)CC3)c(C)o2)cc1	0	-3	-2	79*	1	2	1
CCOC(=O)c1c(NC(=O)CSc2nnc(-c3ccccc3)n2CC)sc(C(C)=O)c1C	1	3	4	23*	9	-2	0
COc1ccc(S(=O)(=O)N2CCOC2CNC(=O)C(=O)NCCc2ccc(S(N)(=O)=O)cc2)cc1 (stereo not given)	0	0	-2	-6	-1	x	x
Cc1cccc2cc3c(NC(=O)C(C)C)nn(C)c3nc12	0	-174	-8	-24	-136	x	x
O=C(NCc1nc2ccccc2[nH]1)C1=C[C@H](c2coc3ccccc3c2=O)C[C@H](OCc2ccc(CO)cc2)O1	1	-6	5	24*	1	3	1
C=CCN1c2ccccc2[C@]23C[C@@H](C(=O)OC)N(C(=O)NC4CCCC4)C2=NC(C(=O)OC)=C(C(=O)OC)[C@H]13	0	5	10*	21*	4	3	1
CCCC1CC(C)(c2csc(Nc3ccc(OCC)cc3)n2)OC1=O (stereo not given)	0	3	5	21*	2	8	2
Cc1csc(NC(=O)Cc2c[nH]c3ccccc23)n1	1	-2	-2	-6	-1	x	x
CCN(CC)C(=O)C1CCCN(Cc2cccc(F)c2)C1 (stereo not given)	-1	3	-1	79*	2	1	0
CC(C)(C)CC(C)(C)NC(=O)CSCC(=O)Nc1ccc2ccccc2c1	1	1	6	25*	2	2	1
O=C(O)c1n[nH]c2ccccc12	-1	1	2	9	1	x	x
COc1ccc2c(c1)[C@H]1[C@H](CO2)[C@H](c2ccccc2)[C@]2(C)C(=O)Nc3ccc(C)cc3C(=O)N12	-2	-8	0	28*	-3	10	3
N#CC1=C(N)NC(SCc2ccc(Br)cc2)=C(C#N)C12CCCCC2	0	0	8	25*	-1	9	2
CCc1c(-c2ccccc2)ncn1Cc1cccc(-c2ccccc2)c1	1	8	17*	25*	7	7	3
CC(C)c1ccc(N2C(=NC(=O)C3CCCO3)SC3CS(=O)(=O)CC32)cc1 (stereo not given)	0	-10	-7	-2	-2	x	x
COc1ccc(/C=C/C(=O)NC(=S)Nc2ccccc2)cc1OC	-1	-31	-9	-2	-14	x	x
CN(C(=O)c1cncc(Br)c1)c1c(N)n(Cc2ccccc2)c(=O)[nH]c1=O	0	-2	-1	82*	4	1	0
CCOC(=O)/C(C#N)=C/Nc1cc(OC)ccc1OC	-1	-47	-1	-6	-44	x	x
CC1(C)C=Cc2c(ccc3c2OC[C@H](c2ccc(O)cc2O)C3)O1	1	-1	8	28*	0	13	3

Screening data (PubChem)
